Results as given in PubChem BioAssay.
“And” between values parts separate entries of the source, which are not always exact repeats. Equal entries are not always repeated. For some of these results: Entries with a potency or affinity are not part of this list. The source made the active and inactive calls.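 Rule for the calls, unless noted: active = thallium flux through the channel raised or lowered by more than 3 SD from vehicle-only wells, actives on both sides; inactive = the rest.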

What was measured:
[1] = target: Calcium-dependent protein kinase 1 (Plasmodium falciparum (isolate 3D7)) (UniProt P62344); experiment: PfCDPK1 kinase inhibitors, biochemical, TCAMS library (AID 1159585; cut-off not given, nearly all actives have IC50 up to about 0.98 µM;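 note: inhibitors leave more ATP so luminescence rises with inhibition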); conditions: recombinant PfCDPK1, Kinase-Glo ATP depletion luminescence
Chain of Calcium-dependent protein kinase 1 (Plasmodium falciparum (isolate 3D7)) (P62344 whole entry, looked up): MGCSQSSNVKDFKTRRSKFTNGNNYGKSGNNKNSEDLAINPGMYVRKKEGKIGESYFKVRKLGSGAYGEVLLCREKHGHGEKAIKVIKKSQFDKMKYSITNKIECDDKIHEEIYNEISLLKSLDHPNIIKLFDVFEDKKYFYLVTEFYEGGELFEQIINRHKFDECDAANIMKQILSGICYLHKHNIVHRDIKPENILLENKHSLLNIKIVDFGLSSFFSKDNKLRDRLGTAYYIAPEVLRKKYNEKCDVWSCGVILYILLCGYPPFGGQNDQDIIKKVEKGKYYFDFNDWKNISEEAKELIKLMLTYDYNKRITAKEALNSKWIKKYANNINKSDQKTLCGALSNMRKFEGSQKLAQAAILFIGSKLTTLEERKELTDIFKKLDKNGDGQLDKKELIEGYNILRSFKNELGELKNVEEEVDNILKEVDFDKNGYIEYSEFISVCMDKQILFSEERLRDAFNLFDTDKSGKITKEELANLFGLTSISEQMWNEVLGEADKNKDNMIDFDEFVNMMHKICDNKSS

[2] = system: F380Y; experiment: modulators of BK channel variants, profiling panel, selectivity assay, cell-based, U2OS BacMam, thallium flux, beta subunits (AID 1259406); conditions: at 30 µM;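 note: initial slope of Thallos dye fluorescence rise after thallium is added; log ratio against the mean of 0.3% DMSO vehicle wells on the same plate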
[3] = system: F380Y/beta1; experiment: as above; conditions: at 30 µM
[4] = system: F380Y/beta2Delta; experiment: as above; conditions: at 30 µM
[5] = system: F380Y/beta4; experiment: as above; conditions: at 30 µM
[6] = target: Calcium-activated potassium channel subunit alpha-1 (Homo sapiens) + Leucine-rich repeat-containing protein 26 (Homo sapiens) (UniProt Q12791+Q2I0M4); experiment: as above; conditions: F380Y/Slo1WT/gamma1, at 30 µM
Chain of Calcium-activated potassium channel subunit alpha-1 (Homo sapiens) + Leucine-rich repeat-containing protein 26 (Homo sapiens) (Q2I0M4 whole entry, looked up, one chain of several): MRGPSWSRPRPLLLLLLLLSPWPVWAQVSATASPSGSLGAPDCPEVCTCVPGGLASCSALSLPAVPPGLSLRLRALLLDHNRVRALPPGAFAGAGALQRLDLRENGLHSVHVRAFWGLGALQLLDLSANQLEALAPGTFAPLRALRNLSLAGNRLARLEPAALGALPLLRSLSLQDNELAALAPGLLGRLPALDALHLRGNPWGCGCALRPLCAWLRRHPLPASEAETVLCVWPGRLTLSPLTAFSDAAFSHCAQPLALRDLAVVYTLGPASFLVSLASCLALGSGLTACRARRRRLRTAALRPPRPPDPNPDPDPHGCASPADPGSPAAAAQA

[7] = system: R275C; experiment: as above; conditions: at 30 µM
[8] = system: R275C/beta1; experiment: as above; conditions: at 30 µM
[9] = system: R275C/beta2Delta; experiment: as above; conditions: at 30 µM
[10] = system: R275C/beta4; experiment: as above; conditions: at 30 µM
[11] = system: R275C/Slo1WT/beta2; experiment: as above; conditions: at 30 µM
[12] = liver-stage malaria parasite growth inhibition, primary screen, cell-based, HepG2, luciferase luminescence, HepG2 viability (AID 624349; in the data active = parasite load remaining mostly below about 12%, no sharp cut-off; inactive = mostly above about 10%;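 note: 100% = mean of DMSO negative control wells on the same plate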); conditions: P. berghei liver stage in HepG2, luciferase luminescence, concentration not given here; parasite load remaining: stronger effect = lower value; viability: measured here: HepG2 viability without parasites
[13] = Cy5 fluorescence interference with SSB-bound oligo, artefact control for HCV NS3 helicase inhibitor project, biochemical, NIH Clinical Collection, E. coli SSB (AID 743268; call rule not given here)
[14] = system: Hepatitis C virus NS3 helicase; experiment: HCV NS3 helicase inhibitors, primary screen, biochemical, fluorescence polarization, NIH Clinical Collection (AID 743270; call rule not given here); conditions: NS3 helicase binding to Cy5-dT15 DNA, stronger effect = higher value, concentration not given here
[15] = target: Single-stranded DNA-binding protein (Escherichia coli (strain K12)) (UniProt P0AGE0); experiment: E. coli SSB displacement from DNA, counter-screen for HCV NS3 helicase inhibitor project, biochemical, fluorescence polarization, NIH Clinical Collection (AID 743271; in the data active = inhibition above about 28%); conditions: stronger effect = higher value, concentration not given here
[16] = fluorescence interference in NS3h assay format, artefact control for HCV NS3 helicase inhibitor project, biochemical, NIH Clinical Collection (AID 743272; call rule not given here;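 note: HCV NS3 helicase with a Cy5 labelled single stranded DNA probe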); conditions: fluorescence interference counterscreen, stronger effect = lower value
[17] = system: Neuropilin-2 / VEGF-C interaction (human); experiment: inhibitors of NRP2–VEGF-C binding, biochemical, microplate binding format, z-score (AID 743281; call rule not given here); conditions: microplate NRP2/VEGF-C binding assay; stronger effect = lower value
[18] = modulation of C. elegans fzo-1 (AID 1259413; call rule not given here;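 note: fzo-1 mutant C. elegans worms in liquid wells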); conditions: C. elegans fzo-1 modulator screen, mean read-out; stronger effect = higher value
[19] = sensitizers of A549 cells to miR-34 induction, primary screen, imaging, A549 dox-inducible miR-34, nuclei and caspase counts (AID 1347080;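 active = compounds whose cell count with miR-34 switched on is under 0.7 times the count with it off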); conditions: A549 miR-34 inducible, Hoechst nuclei count, 48 h
[20] = measured here: relative caspase fold change +Dox/-Dox
[21] = measured here: total cells with miR-34 induction, stronger effect = lower value
[22] = measured here: total cells without miR-34 induction

COc1cc(C(=O)NC2CCC(CN3CCC(c4c[nH]c5ccccc45)CC3)CC2)cc(Cl)n1 (stereo unspecified)
inactive: outcome [1]

O=C(/C=C/c1ccc(Cl)c(Cl)c1)NCC1CCC(CN2CCC(c3c[nH]c4ccccc34)CC2)CC1 (stereo unspecified)
inactive: outcome [1]

O=C(NC1CCC(CN2CCC(c3c[nH]c4ccccc34)CC2)CC1)c1cnn(-c2ccccc2)c1-c1ccccc1Cl (stereo unspecified)
inactive: outcome [1]

CN1CC(c2ccc(Cl)c(Cl)c2)OC1=N (stereo unspecified)
inactive: outcome [1]

O=C(NC1CCC(CN2CCC(c3c[nH]c4ccccc34)CC2)CC1)NC12CC3CC(CC(C3)C1)C2 (stereo unspecified)
inactive: outcome [1]

CC[C@H]1CN2CC[C@@H]1C[C@H]2[C@H](O)c1cc(N2CCC(CO)CC2)nc2ccc(OC)cc12
inactive: outcome [1]

CC[C@H]1CN2CC[C@H]1C[C@H]2[C@H](OC(=O)c1ccccc1)c1cc(C#N)nc2ccc(OC)cc12
inactive: outcome [1]

COC(=O)c1ccc(CC(C)NCC(O)c2ccc(F)c(Cl)c2)cc1 (stereo unspecified)
inactive: outcome [1]

Cc1cc(C2CCCCN2C)ccc1-c1ccc(C(=O)N2CCc3cc4c(cc32)C2(CCN(C)CC2)CO4)cc1 (stereo unspecified)
inactive: outcome [1]

Cc1ccc(S(=O)(=O)N2CN3CCN(C3)C2)cc1
inactive: log fold change Tl+ flux [2] -0.028 | log fold change Tl+ flux [3] -0.0265 | log fold change Tl+ flux [4] -0.0357 | log fold change Tl+ flux [5] 0.048 | log fold change Tl+ flux [6] 0.0134 | log fold change Tl+ flux [7] 0.0146 | log fold change Tl+ flux [8] -0.00993 | log fold change Tl+ flux [9] -0.021 | log fold change Tl+ flux [10] -0.0275 | log fold change Tl+ flux [11] 0.0283

Cc1c(C)c2c(c(C)c1O)CC[C@@](C)(C(=O)NC1CCC(CN3CCC(c4c[nH]c5ccccc45)CC3)CC1)O2 (stereo partly specified)
inactive: outcome [1]

CCOC(=O)C1(c2ccccc2)CCN(CCC(C#N)(c2ccccc2)c2ccccc2)CC1
1.81: fold change [19, 20]
active: log fold change Tl+ flux [8] -0.137 | log fold change Tl+ flux [9] -0.169
4590: cell count [19, 22]
4740: cell count [19, 21]
inactive: parasite load remaining [12] 6.85% | fluorescence ratio [13] 0.99 | inhibition [14] 1.98% | inhibition [15] 4.52% | fluorescence ratio [16] 0.88 | z-score [17] -0.718 | mean signal [18] 215 | fold change ([19]; stronger effect = lower value) 1.03 | log fold change Tl+ flux [2] -0.0196 | log fold change Tl+ flux [3] -0.0124 | log fold change Tl+ flux [4] -0.00205 | log fold change Tl+ flux [5] 0.0154 | log fold change Tl+ flux [6] -0.0542 | log fold change Tl+ flux [7] 0.0145 | log fold change Tl+ flux [10] -0.00148 | log fold change Tl+ flux [11] 0.0218
62%: viability [12]

Cc1ncc2n1-c1ccc(Cl)cc1C(c1ccccc1F)=NC2
6400: cell count [19, 22]
6900: cell count [19, 21]
73.5%: viability [12]
active: log fold change Tl+ flux [2] -0.403 | log fold change Tl+ flux [3] -0.386 | log fold change Tl+ flux [4] -0.205 | log fold change Tl+ flux [5] -0.197 | log fold change Tl+ flux [8] -0.128 | log fold change Tl+ flux [10] 0.138
inactive: parasite load remaining [12] 105% | fluorescence ratio [13] 1.04 | inhibition [14] -1.98% | inhibition [15] -3.18% | fluorescence ratio [16] 1.02 | z-score [17] -0.669 | mean signal [18] 220 | fold change ([19]; stronger effect = lower value) 1.08 | log fold change Tl+ flux [6] -0.019 | log fold change Tl+ flux [7] -0.0381 | log fold change Tl+ flux [9] -0.00496 | log fold change Tl+ flux [11] 0.000117
1.63: fold change [19, 20]

CCCCC/C=C\C/C=C\C/C=C\C/C=C\CCCC(=O)Nc1ccc(O)cc1
5430 and 5550: cell count [19, 21]
5220 and 6950: cell count [19, 22]
0.71 and 1.12: fold change [19, 20]
87.5%: viability [12]
inactive: parasite load remaining [12] 94.1% | fluorescence ratio [13] 0.87 | inhibition [14] 0.4% | inhibition [15] 4.52% | fluorescence ratio [16] 0.88 | z-score [17] 0.572 | mean signal [18] 245 | fold change ([19]; stronger effect = lower value) 1.04 and 0.798

COc1ccc2[nH]cc(C3=CCNCC3)c2c1
72.8%: viability [12]
inactive: parasite load remaining [12] 75.7% | inhibition [14] -1.09% | inhibition [15] 5.91% | z-score [17] -1.09 | mean signal [18] 255 | fold change ([19]; stronger effect = lower value) 0.984 | fold change ([19]; stronger effect = lower value, cell number ratio, induced over uninduced) 0.928 | log fold change Tl+ flux [2] 0.0506 | log fold change Tl+ flux [3] 0.0695 | log fold change Tl+ flux [4] 0.0281 | log fold change Tl+ flux [5] 0.0777 | log fold change Tl+ flux [6] 0.0216 | log fold change Tl+ flux [7] -0.00261 | log fold change Tl+ flux [9] 0.0216 | log fold change Tl+ flux [10] 0.0779
7080 and 8260: cell count [19, 22]
active: fluorescence ratio [13] 0.58 | fluorescence ratio [16] 0.79 | log fold change Tl+ flux [8] 0.0891 | log fold change Tl+ flux [11] 0.242
1.1 and 0.779: fold change [19, 20]
6960 and 7660: cell count [19, 21]

Cc1nnc2n1-c1ccc(Cl)cc1C(c1ccccc1)=NC2
8940: cell count [19, 22]
inactive: parasite load remaining [12] 139% | fluorescence ratio [13] 1.03 | inhibition [14] -4.36% | inhibition [15] -1.64% | fluorescence ratio [16] 0.99 | z-score [17] -0.124 | mean signal [18] 234 | fold change ([19]; stronger effect = lower value) 1.01 | log fold change Tl+ flux [2] -0.0314 | log fold change Tl+ flux [3] -0.00299 | log fold change Tl+ flux [4] -0.00534 | log fold change Tl+ flux [5] -0.0542 | log fold change Tl+ flux [6] -0.0153 | log fold change Tl+ flux [7] 0.0519 | log fold change Tl+ flux [8] 0.00402 | log fold change Tl+ flux [9] 0.0255 | log fold change Tl+ flux [10] 0.0351 | log fold change Tl+ flux [11] -0.00622
9000: cell count [19, 21]
1.21: fold change [19, 20]
72.1%: viability [12]
